Shown are actives, neighbours in structure and some others; about 4.7% of the full set was active somewhere.
TIM10 inh = growth inhibitors of TIM10 yeast strain; S. cerevisiae TIM10 strain growth, BacTiter-Glo luminescence, 24 h; inhibition, % at 10 µM; 330,000 compounds, 1.4% hits; AID 463195;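 active = inhibition of 40% or more at the single tested concentration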;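 also: wild-type TIM10 isogenic control strain grown at permissive 25 °C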
ATG4B inh = blocks human ATG4B protease cleavage of LC3 substrate | inhibition, % at 8.33 µM | Q9Y4P1 | 340,000 compounds, 0.51% hits | ATG4B cleavage of LC3-PLA2, NBD-HPC fluorescence, 1 h | AID 504462; in the data active = inhibition above about 40%
Target sequence (Q9Y4P1 whole entry, looked up): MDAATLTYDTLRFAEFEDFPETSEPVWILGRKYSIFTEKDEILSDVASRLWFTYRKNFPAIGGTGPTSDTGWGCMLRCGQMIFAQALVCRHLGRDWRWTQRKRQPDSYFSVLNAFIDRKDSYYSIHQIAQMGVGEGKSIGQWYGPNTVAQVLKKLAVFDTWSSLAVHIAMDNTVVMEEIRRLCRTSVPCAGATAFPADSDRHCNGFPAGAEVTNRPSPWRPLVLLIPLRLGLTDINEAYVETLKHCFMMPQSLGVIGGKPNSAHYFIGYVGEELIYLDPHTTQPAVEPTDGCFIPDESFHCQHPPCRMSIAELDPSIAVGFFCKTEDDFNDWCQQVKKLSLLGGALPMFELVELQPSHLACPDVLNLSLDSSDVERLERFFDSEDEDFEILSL
tim23-1 inh = tim23-1 yeast growth inhibition | 330,000 compounds, 1.3% hits | inhibition, % at 20 µM | S. cerevisiae tim23-1 growth, BacTiter-Glo luminescence, 24 h;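 active = growth inhibition of the mutant yeast at or above 50%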;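 also: temperature-sensitive mutant grown at 25 °C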
tim10-1 inh = growth inhibitors of tim10-1 mutant yeast. S. cerevisiae tim10-1 ts strain growth, BacTiter-Glo, 24 h. AID 463190. 330,000 compounds, 2.2% hits. inhibition, % at 20 µM;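 active = inhibition of at least 40%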;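 also: mutant grown at 25 °C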
PfHsp90 yeast 2 = inhibits growth of yeast expressing Plasmodium falciparum Hsp90; AID 504621; 310,000 compounds, 0.32% hits; inhibition, % at 9.4 µM; S. cerevisiae expressing PfHsp90, BacTiter-Glo ATP, 48 h; yeast lacking PDR1 and PDR3 efflux regulators;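 active = every replicate shows inhibition above about 80%, whatever the replicate mean, limit read from the data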
SKKanGAS inh = SKKanGAS growth inhibition | S. pyogenes SKKanGAS, kanamycin growth, BacTiter-Glo, 6 h | inhibition, % at 7.5 µM | 300,000 compounds, 1.3% hits;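 active = mean replicate score, as percent of positive control median, at least 50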;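 also: strain carries kanamycin resistance gene driven by streptokinase promoter and grows in 40 µg/ml kanamycin; loss of luminescence reflects streptokinase promoter inhibition or plain growth inhibition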
Of the large screens only hits and unclear results are named; the others gave an inactive call.

O=C(N/N=C\c1c(O)ccc2ccccc12)c1ccc(O)cc1	SKKanGAS inh 107
Cc1c(NC(=O)CSC2=C(C#N)C(c3ccccc3F)CC(=O)N2)c(=O)n(-c2ccccc2)n1C (stereo not given)	SKKanGAS inh 96
COc1cc(/C=N/NC(=O)c2cc(-c3c(C)nn(-c4ccccc4)c3C)n[nH]2)ccc1O	SKKanGAS inh 87
Nc1ccccc1-c1nnn(CC(=O)Nc2ccc3c(c2)OCCO3)n1	none
COc1ccc(S(=O)(=O)CCC(=O)N2CCN(c3ccc(C(C)=O)cc3)CC2)cc1	none
O=C(/C=C/c1ccccc1)NC(NC(=S)Nc1ccc(Cl)cc1Cl)C(Cl)(Cl)Cl (stereo not given)	SKKanGAS inh 76
NC(=O)c1cccc2c1-c1ccccc1/C2=N/NC(N)=S	none
COc1cc(/C=N/Nc2nc(Nc3ccc(C)cc3)nc(-n3nc(C)cc3C)n2)cc(OC)c1OC	SKKanGAS inh 74
O=C(Nc1cc(Cl)ccc1-n1cncn1)c1ccc([N+](=O)[O-])s1	PfHsp90 yeast 2 114.4
CCOC(=O)c1sc2nc(CSc3ccccc3)nc(N3CCC(C(N)=O)CC3)c2c1C	none
Cc1nnc2n1N=C(c1ccc(F)cc1F)CS2	none (no result: SKKanGAS inh)
Cc1nn(-c2ccccc2)c(C)c1/C=N/NC(=O)c1cc(-c2ccc(Cl)s2)[nH]n1	SKKanGAS inh 59 (no result: PfHsp90 yeast 2)
O=C(c1cccs1)n1cc(C(=S)N2CCOCC2)c2ccccc21	none
COc1cc(/C=N/NC(=O)C23CC4CC(CC(C4)C2)C3)cc(Br)c1O	none
COc1ccc(C2=Nn3c(nnc3-c3ccccc3C(F)(F)F)SC2)cc1OC1CCOC1 (stereo not given)	none (no result: SKKanGAS inh)
COc1cccc(NC(=O)CN(C)C(=O)/C=C/c2cn(-c3ccccc3)nc2-c2ccc(C)cc2)c1	none (no result: PfHsp90 yeast 2)
CC(C)CC(=O)NC(=S)NNC(=O)c1ccc(NC(=O)C2CCCCC2)cc1	SKKanGAS inh 88
Cc1c(CCC(=O)O)c(=O)oc2cc3occ(-c4ccc(Cl)cc4)c3cc12	SKKanGAS inh 62.9
NC(=S)NC1CC2C=CC1C2 (stereo not given)	none
Cc1ccsc1/C=N/N1CCN(c2ccccn2)CC1	none
Cc1ccc(S(=O)(=O)N2CCC3(CC2)OCCN3S(=O)(=O)c2cccs2)cc1	none
COC(=O)c1ccc2c(c1)N(Cc1ccccc1F)C(=O)c1ccccc1S2=O (stereo not given)	none
CCCc1ccc(-c2cc(N)n[nH]2)cc1	SKKanGAS inh 112.6
CC(Oc1ccc(Cl)cc1)C(=O)NNC(=S)NC(=O)c1ccco1 (stereo not given)	PfHsp90 yeast 2 103, SKKanGAS inh 92
CCCOc1ccc(Cc2c(Cl)nc(SC)nc2OC)cc1	SKKanGAS inh 53
Cc1ccc(/C=C/C(=O)NC(=S)Nc2ccc(S(=O)(=O)Nc3cc(C)on3)cc2)cc1	SKKanGAS inh 52
CCCOc1ccc(C(=O)NNC(=S)NC(=O)c2ccco2)cc1	SKKanGAS inh 104
O=C(c1cccc(C(=O)N2CCN(c3ccccc3F)CC2)n1)N1CCN(c2ccccc2F)CC1	none (no result: PfHsp90 yeast 2)
C/C(=C\C(=O)O)C(=O)Nc1nccs1	none
CCCOC(=O)c1ccc(Oc2cn[nH]c2-c2ccc(OC)cc2O)cc1	PfHsp90 yeast 2 106, SKKanGAS inh 59
COc1ccc(NC(=O)N(C)C[C@H]2Oc3c(NC(=O)NC(C)C)cccc3C(=O)N([C@H](C)CO)C[C@@H]2C)cc1	none (no result: SKKanGAS inh)
O=C1C=CC(=O)N1c1ccc(O)cc1	PfHsp90 yeast 2 109
COc1cccc(-c2nn(C)c3sc(C(=O)Nc4ccc5c(c4)OCCO5)cc23)c1	SKKanGAS inh 59.5
Cc1ccc(S(=O)(=O)Nc2ccc(Cl)cc2)cc1NC(=O)c1cc2c(s1)CCCC2	SKKanGAS inh 53
Cc1sc2ncnc(N3CCC(C(=O)NCC(=O)Nc4ccc(F)c(F)c4)CC3)c2c1C	SKKanGAS inh 53
COc1cccc(/C=N/NC(=S)NC2CC3CC2C2C=CCC32)c1O (stereo not given)	SKKanGAS inh 109
NC(=O)CSc1nnc(-c2ccncc2)n1CCc1ccccc1	none (no result: PfHsp90 yeast 2)
O=C(COc1ccc(Cl)cc1Cl)NNC(=S)NC(=O)c1ccco1	SKKanGAS inh 95
O=C(Oc1ccc(NC2=NS(=O)(=O)c3ccccc32)cc1)c1cccnc1	SKKanGAS inh 59
COc1cccc(NC(=O)c2oc3ccc(S(=O)(=O)N4CCOCC4)cc3c2C)c1	none
Cc1nc(S(=O)(=O)N(C)c2ccccc2)c(C#N)c(C)c1Cl	none
Cc1noc(C)c1NC(=O)N(C)C[C@H]1Oc2c(NS(=O)(=O)c3cccs3)cccc2C(=O)N([C@H](C)CO)C[C@@H]1C	none (no result: SKKanGAS inh)
O=C(Nc1ccc(N2CCN(C(=O)c3ccco3)CC2)c(Cl)c1)c1c(F)c(F)c(F)c(F)c1F	SKKanGAS inh 50
O=C(Nc1ccc(S(=O)(=O)Nc2nccs2)cc1)c1ccc(S(=O)(=O)N2CCOCC2)cc1	none
CCc1ccc(C2C(C#N)=C(N)C(C#N)(C#N)C3=CCC(C(C)(C)C)CC32)cc1 (stereo not given)	SKKanGAS inh 85
Cc1noc(C)c1S(=O)(=O)N(CCc1ccccc1)Cc1ccccc1	SKKanGAS inh 54.4
CCCn1c(=O)c(C(=O)Nc2ncccc2C)c(O)c2ccccc21	SKKanGAS inh 54.6
N#CC(C#N)=NNc1ccc([N+](=O)[O-])cc1	SKKanGAS inh 86.5
CCCCNC(=O)c1cn(CC(C)C)c(=O)c2c1c1ccccc1n2C	SKKanGAS inh 54
NS(=O)(=O)c1ccc(NC(=O)Cc2cccs2)cc1	none
CC1=NN(C(N)=S)C(=O)C1N=Nc1ccc(C)cc1C (stereo not given)	none (no result: ATG4B inh, PfHsp90 yeast 2)
Cc1ccc(-c2cc(C(=O)Nc3ccc(S(=O)(=O)Nc4cc(C)on4)cc3)c3ccccc3n2)c(C)c1	SKKanGAS inh 54
CCOc1cc(/C=N/NC(N)=O)cc(Br)c1OCc1ccccc1	none
COc1cnc(-c2ccccn2)nc1N(C)c1ccccc1	SKKanGAS inh 71.5
CC(C)[C@H](NC(=O)c1ccccc1Cl)C(=O)Nc1nc(-c2ccccn2)cs1	SKKanGAS inh 79.0
O=C(Nc1nccs1)c1ccc(-c2ccc(F)c(Cl)c2)o1	SKKanGAS inh 75
COCCOC(=O)c1c(NC(=O)CNCc2ccco2)sc(C(N)=O)c1C	none
Nc1c(C(=O)O)sc2nc(-c3ccc(F)cc3)cc(-c3ccccc3)c12	none
COc1ccccc1C(=O)NNC(=S)NC(=O)c1ccco1	PfHsp90 yeast 2 104, SKKanGAS inh 65
COc1ccccc1CCNC(=O)CCn1c(=O)oc2ccccc21	none
O=C(COC(=O)c1ccc([N+](=O)[O-])o1)Nc1cccc(S(=O)(=O)N2CCCCC2)c1	none (no result: PfHsp90 yeast 2)
